Results filed as inconclusive are left out. The source made the active and inactive calls. Rule for the calls, unless noted: active = hit-call score of the fitted dose curve at least 0.9, where 1 is the maximum; inactive = score below 0.9.
Columns and labels:
[1] = ATG_GRE_CIS: Attagene CIS-FACTORIAL HepG2 Assay for human Glucocorticoid Response Elements (GRE) (AID 2282947); details: HepG2 GRE cis-reporter, Attagene multiplex mRNA; actives raise or lower the signal
Method in brief: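 HepG2 cells transiently transfected with multiple cis-promoter reporter units measure endogenous TF activity; 24 h compound exposure. Reporter mRNA quantified by RT-PCR, FAM labelling, HpaI digestion and capillary electrophoresis; bidirectional fit vs DMSO baseline.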

[2] = biological target: Hepatocyte nuclear factor 6 (Homo sapiens) (UniProt Q9UBC0); assay: ATG_HNF6_CIS: Attagene CIS-FACTORIAL HepG2 Assay for human Hepatocyte Nuclear Factor 6 (HNF6) (AID 2282952); details: HepG2 Attagene cis-factorial HNF6 reporter transcription; actives raise or lower the signal
Method in brief: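 HepG2, transient MRTU transfection (cis promoters); 24 h chemical exposure; total RNA → oligo(dT) RT → PCR → 6-FAM labelling → HpaI cut → CE; bidirectional fit vs DMSO.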

[3] = ATG_PBREM_CIS: Attagene CIS-FACTORIAL HepG2 Assay for human Phenobarbital-responsive Enhancer Module (PBREM) (AID 2282955); details: HepG2 PBREM cis-reporter, Attagene multiplexed transcription; actives raise or lower the signal
Method in brief: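 Multiplexed cis-reporter readout in human hepatoma HepG2 cells; PBREM-regulated transcript quantified after 24 h exposure by fluorescent RT-PCR fragment analysis. Signal changes up or down fitted relative to DMSO.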

[4] = ATG_PPRE_CIS: Attagene CIS-FACTORIAL HepG2 Assay for human Peroxisome Proliferator-activated Response Element (PPRE) (AID 2282958); details: HepG2 PPRE cis-element reporter, Attagene transcription factor profiling; actives raise or lower the signal
Method in brief: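 DMSO served as negative control and baseline for bidirectional curve fitting. Signal came from PPRE-regulated reporter mRNA in HepG2 cells, measured 24 h post-dosing by RT-PCR, 6-FAM primer extension and capillary electrophoresis.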

[5] = ATG_VDRE_CIS: Attagene CIS-FACTORIAL HepG2 Assay for human Vitamin D Receptor Element (VDRE) (AID 2282968); details: HepG2 VDRE cis-reporter transcription, actives raise or lower the signal
Method in brief: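 HepG2 cells transiently transfected with cis-element reporter units, dosed 24 h; reporter mRNA measured by RT-PCR, 6-FAM labeling, HpaI digestion and capillary electrophoresis. Activity fitted bidirectionally against DMSO baseline.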

[6] = ATG_M_06_TRANS: Attagene TRANS-FACTORIAL HepG2 Assay for M06 Transcription Factor (Internal Marker) (AID 2282983; active = hit-call score of the fitted dose curve at least 0.9, where 1 is the maximum;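 note: reporter transcript level by RT-PCR then capillary electrophoresis fluorescence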); details: HepG2 Attagene TRANS M06 internal marker reporter
Method in brief: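 Transfect HepG2 with MRTUs → dose compounds 24 h → isolate RNA, oligo(dT) RT → PCR with reporter primers → 6-FAM primer extension → HpaI digest → CE fragment analysis. Positive direction vs DMSO.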

[7] = ATG_M_32_TRANS: Attagene TRANS-FACTORIAL HepG2 Assay for M32 Transcription Factor (Internal Marker) (AID 2282984; active = hit-call score of the fitted dose curve at least 0.9, where 1 is the maximum;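 note: transcript level of a background control reporter unit measured by RT-PCR and capillary electrophoresis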); details: HepG2 Attagene TRANS M32 internal marker reporter
Method in brief: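 HepG2 cells transiently transfected with multiple GAL4-UAS reporter transcription units, dosed for 24 hours; reporter mRNA quantified by RT-PCR, 6-FAM primer extension, HpaI digestion and capillary electrophoresis. Gain-of-signal fitted versus DMSO baseline; internal background-control marker.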

[8] = biological target: Nuclear receptor subfamily 4 group A member 2 (Homo sapiens) (UniProt P43354); assay: ATG_NURR1_TRANS: Attagene TRANS-FACTORIAL HepG2 Assay for human Nuclear Receptor Related Protein 1 (NURR1) (AID 2282985; active = hit-call score of the fitted dose curve at least 0.9, where 1 is the maximum); details: HepG2 Attagene TRANS reporter, mRNA readout
Method in brief: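 HepG2 cells transiently transfected with GAL4-UAS reporter units and chimeric NR-Gal4 constructs; chemical exposure 24 h. Reporter mRNA quantified by RT-PCR, fluorescent labelling and capillary electrophoresis; gain of signal fitted relative to DMSO baseline.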

[9] = ATG_NFI_CIS: Attagene CIS-FACTORIAL HepG2 Assay for human Nuclear Factor I (NFI) (AID 2282989); details: HepG2 cis-regulatory reporter, NFI response element transcription; actives raise or lower the signal
Method in brief: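 HepG2 cells transiently transfected with cis-element-driven multiplexed reporter transcription units, dosed for 24 h. Reporter mRNA quantified by RT-PCR, fluorescent labelling, HpaI digestion and capillary electrophoresis; bidirectional fit versus DMSO baseline.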

[10] = ATG_NF_kB_CIS: Attagene CIS-FACTORIAL HepG2 Assay for human Nuclear Factor Kappa B (NF-kB) (AID 2282991); details: HepG2 Attagene cis-factorial NF-kB reporter mRNA; actives raise or lower the signal
Method in brief: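 DMSO served as negative control and baseline for bidirectional curve fitting. Transiently transfected HepG2 cells were dosed for 24 h, then reporter transcripts were measured by RT-PCR with capillary electrophoresis detection.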

[11] = biological target: Peroxisome proliferator-activated receptor gamma (Homo sapiens) (UniProt P37231); assay: ATG_PPARg_TRANS: Attagene TRANS-FACTORIAL HepG2 Assay for human Peroxisome Proliferator-activated Receptor-gamma (PPARg) (AID 2283007; active = hit-call score of the fitted dose curve at least 0.9, where 1 is the maximum)
Method in brief: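 Chimeric NR-Gal4 transactivation is measured in transiently transfected HepG2 cells by reporter mRNA induction at 24 h. Detection uses RT-PCR with fluorescent labelling and capillary electrophoresis; DMSO defines baseline.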

[12] = biological target: Nuclear receptor subfamily 1 group I member 2 (Homo sapiens) (UniProt O75469); assay: ATG_PXR_TRANS: Attagene TRANS-FACTORIAL HepG2 Assay for human Pregnane X Receptor (PXR) (AID 2283008; active = hit-call score of the fitted dose curve at least 0.9, where 1 is the maximum)
Method in brief: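 Fluorescence intensity of FAM-labelled, HpaI-digested reporter amplicons, separated by capillary electrophoresis, quantifies induction. HepG2 cells with PXR-Gal4 trans-reporter system were exposed 24 h; DMSO defines baseline.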

[13] = biological target: Retinoic acid receptor RXR-alpha (Homo sapiens) (UniProt P19793); assay: ATG_RXRa_TRANS: Attagene TRANS-FACTORIAL HepG2 Assay for human Retinoid X Receptor alpha (RXRa) (AID 2283012; active = hit-call score of the fitted dose curve at least 0.9, where 1 is the maximum)
Method in brief: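 Cells (HepG2) carried transiently transfected GAL4-responsive reporter units. Following a 24 h chemical incubation, reporter mRNA induction was read via RT-PCR fragment analysis; DMSO served as negative control and baseline.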

[14] = biological target: human Thyroid Receptor alpha (THRa1), THRA (gene 7067) (UniProt P10827); assay: ATG_THRa1_TRANS: Attagene TRANS-FACTORIAL HepG2 Assay for human Thyroid Receptor alpha (THRa1) (AID 2283014; active = hit-call score of the fitted dose curve at least 0.9, where 1 is the maximum)
Method in brief: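 Reporter transcript induction, read by capillary electrophoresis of 6-FAM-labelled RT-PCR products, reflects activity of a transfected THRa1-Gal4 fusion in HepG2 liver cells. Cells were dosed for 24 h; activity was fitted in the positive direction against DMSO.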

[15] = ATG_XTT_Cytotoxicity: Cytotoxicity Assessment in the Attagene TRANS-FACTORIAL HepG2 Assay (AID 2283584; active = hit-call score of the fitted dose curve at least 0.9, where 1 is the maximum)
Method in brief: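 Cells: human HepG2, transiently transfected with MRTU reporter constructs. Exposure 24 h. Readout: XTT, cell number. Baseline/neg ctrl DMSO; loss-of-signal scored.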

[16] = ACEA_ER_AUC_viability: ACEA Biosciences xCELLigence Real-Time Cell Analysis on Estrogen Receptor Agonism for Viability (AID 2283782; active = hit-call score of the fitted dose curve at least 0.9, where 1 is the maximum;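 note: continuous compound exposure with impedance area under curve over 80 h; hit means loss of impedance signal meaning reduced cell growth or viability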)
Method in brief: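 T-47D human breast cells in phenol red-free RPMI1640 with 10% charcoal-stripped FBS were dosed with an 8-point 1:4 dilution series from 100 uM top final concentration, in duplicate. Impedance-based growth was followed for 80 h; AUC analysed versus DMSO.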

[17] = ATG_CMV_CIS: Attagene CIS-FACTORIAL HepG2 Assay for human CMV (Internal Marker) (AID 2282928); details: HepG2 CMV promoter reporter, transcription factor profiling; actives raise or lower the signal;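 note: endpoint acts as a background internal control marker rather than a target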
Method in brief: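 Cell system: HepG2, transiently transfected multiple reporter units under cis promoters. Exposure: 24 h. Detection: RT-PCR, FAM labeling, HpaI digestion, capillary electrophoresis. Analysis: bidirectional, DMSO baseline.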

[18] = ATG_TAL_CIS: Attagene CIS-FACTORIAL HepG2 Assay for human TAL Basal Promoter (AID 2282966); details: HepG2 Attagene cis-factorial TAL promoter reporter; actives raise or lower the signal;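 note: background control endpoint measuring basal TAL promoter reporter mRNA not a specific factor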
Method in brief: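 Fluorescence of labelled reporter cDNA fragments, resolved by capillary electrophoresis, gave the readout. Human HepG2 liver cells carried transiently transfected cis-element reporter units and were treated for 24 hours; activity was fitted bidirectionally against DMSO.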

[19] = biological target: Cellular tumor antigen p53 (Homo sapiens) (UniProt P04637); assay: TOX21_p53_BLA_p2_ratio: Tox21 HCT-116 p53 Agonism Beta-lactamase Assay, Ratio, Phase 2 (AID 2283592; active = hit-call score of the fitted dose curve at least 0.9, where 1 is the maximum)
Method in brief: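 HCT116 p53-bla; 4000 cells/well; 5 h pre-incubation; cpd in DMSO, 217-fold dilution; 16 h 37C/5% CO2; CCF4-AM 2 h RT; Ex 405, Em 460/530 ratio; DMSO = baseline; positive fitting direction.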

[20] = biological target: Cellular tumor antigen p53 (Homo sapiens) (UniProt P04637); assay: TOX21_p53_BLA_p5_ratio: Tox21 HCT-116 p53 Agonism Beta-lactamase Assay, Ratio, Phase 5 (AID 2283599; active = hit-call score of the fitted dose curve at least 0.9, where 1 is the maximum)
Method in brief: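 HCT-116 cells carrying a p53-inducible beta-lactamase reporter were seeded at 4000 cells/well and dosed after 5 h with compound in DMSO (217-fold dilution). After 16 h at 37C, CCF4-AM substrate was added for 2 h, and the 460/530 nm emission ratio was scored as gain-of-signal versus DMSO.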

Cellular tumor antigen p53 (Homo sapiens), sequence (P04637 whole entry, looked up): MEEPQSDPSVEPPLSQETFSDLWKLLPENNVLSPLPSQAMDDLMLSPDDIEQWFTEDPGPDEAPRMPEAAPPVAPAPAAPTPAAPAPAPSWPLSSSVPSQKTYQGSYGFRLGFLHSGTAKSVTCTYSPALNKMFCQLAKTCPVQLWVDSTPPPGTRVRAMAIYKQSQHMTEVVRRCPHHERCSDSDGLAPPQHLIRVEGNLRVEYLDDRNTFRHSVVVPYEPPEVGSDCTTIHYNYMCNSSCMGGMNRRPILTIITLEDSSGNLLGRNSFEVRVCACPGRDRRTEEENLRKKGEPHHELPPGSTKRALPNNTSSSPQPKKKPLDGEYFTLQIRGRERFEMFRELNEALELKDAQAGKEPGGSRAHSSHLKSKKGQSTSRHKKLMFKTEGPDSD
Peroxisome proliferator-activated receptor gamma (Homo sapiens), sequence (P37231 whole entry, looked up, the tested form may be a part): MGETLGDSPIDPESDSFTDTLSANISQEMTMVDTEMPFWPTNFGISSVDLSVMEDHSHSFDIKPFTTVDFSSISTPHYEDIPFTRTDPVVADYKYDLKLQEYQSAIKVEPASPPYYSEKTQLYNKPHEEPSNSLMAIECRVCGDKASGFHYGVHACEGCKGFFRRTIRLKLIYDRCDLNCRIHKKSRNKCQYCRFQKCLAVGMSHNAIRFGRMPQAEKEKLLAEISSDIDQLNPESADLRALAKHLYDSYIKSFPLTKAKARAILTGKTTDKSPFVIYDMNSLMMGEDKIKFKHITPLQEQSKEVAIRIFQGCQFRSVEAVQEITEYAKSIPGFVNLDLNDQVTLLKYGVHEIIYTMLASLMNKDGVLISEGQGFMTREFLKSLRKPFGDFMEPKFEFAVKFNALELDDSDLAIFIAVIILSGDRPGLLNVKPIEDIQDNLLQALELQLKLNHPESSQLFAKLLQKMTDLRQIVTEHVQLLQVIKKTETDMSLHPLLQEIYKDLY
Hepatocyte nuclear factor 6 (Homo sapiens), sequence (Q9UBC0 whole entry, looked up): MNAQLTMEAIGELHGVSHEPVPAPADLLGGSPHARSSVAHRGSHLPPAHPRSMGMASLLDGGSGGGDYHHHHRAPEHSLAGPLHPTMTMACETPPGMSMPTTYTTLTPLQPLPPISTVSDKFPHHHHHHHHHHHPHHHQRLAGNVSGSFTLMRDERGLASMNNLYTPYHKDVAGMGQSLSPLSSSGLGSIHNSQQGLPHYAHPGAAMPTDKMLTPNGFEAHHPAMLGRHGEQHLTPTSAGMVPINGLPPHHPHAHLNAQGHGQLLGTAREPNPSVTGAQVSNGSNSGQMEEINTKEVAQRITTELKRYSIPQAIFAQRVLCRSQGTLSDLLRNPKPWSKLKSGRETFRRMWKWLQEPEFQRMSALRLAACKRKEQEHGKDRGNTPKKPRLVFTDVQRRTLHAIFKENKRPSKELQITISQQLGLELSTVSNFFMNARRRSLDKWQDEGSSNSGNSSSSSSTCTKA
Nuclear receptor subfamily 1 group I member 2 (Homo sapiens), sequence (O75469 whole entry, looked up, the tested form may be a part): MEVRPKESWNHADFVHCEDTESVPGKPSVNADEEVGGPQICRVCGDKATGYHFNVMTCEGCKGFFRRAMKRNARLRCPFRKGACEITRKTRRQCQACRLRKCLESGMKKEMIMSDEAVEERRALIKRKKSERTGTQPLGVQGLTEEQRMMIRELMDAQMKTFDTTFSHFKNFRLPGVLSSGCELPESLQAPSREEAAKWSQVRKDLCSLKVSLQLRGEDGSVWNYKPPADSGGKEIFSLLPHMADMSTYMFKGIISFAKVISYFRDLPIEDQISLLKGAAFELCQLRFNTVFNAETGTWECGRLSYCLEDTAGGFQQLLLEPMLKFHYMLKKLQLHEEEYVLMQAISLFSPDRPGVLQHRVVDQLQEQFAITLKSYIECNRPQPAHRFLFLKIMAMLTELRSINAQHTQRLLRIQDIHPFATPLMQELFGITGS
Retinoic acid receptor RXR-alpha (Homo sapiens), sequence (P19793 whole entry, looked up, the tested form may be a part): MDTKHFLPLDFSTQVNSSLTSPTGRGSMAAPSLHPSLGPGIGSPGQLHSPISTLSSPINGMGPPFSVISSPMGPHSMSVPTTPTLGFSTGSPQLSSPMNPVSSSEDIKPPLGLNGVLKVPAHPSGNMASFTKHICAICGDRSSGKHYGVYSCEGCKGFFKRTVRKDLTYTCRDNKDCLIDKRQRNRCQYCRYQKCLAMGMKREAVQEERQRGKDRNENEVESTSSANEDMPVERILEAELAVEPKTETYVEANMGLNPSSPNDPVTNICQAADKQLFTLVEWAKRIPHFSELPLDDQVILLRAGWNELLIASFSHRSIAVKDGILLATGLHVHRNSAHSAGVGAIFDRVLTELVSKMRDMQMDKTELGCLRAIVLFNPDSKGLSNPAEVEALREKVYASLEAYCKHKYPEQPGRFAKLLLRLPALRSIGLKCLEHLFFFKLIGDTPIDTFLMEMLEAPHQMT
human Thyroid Receptor alpha (THRa1), THRA (gene 7067), sequence (P10827 whole entry, looked up, the tested form may be a part): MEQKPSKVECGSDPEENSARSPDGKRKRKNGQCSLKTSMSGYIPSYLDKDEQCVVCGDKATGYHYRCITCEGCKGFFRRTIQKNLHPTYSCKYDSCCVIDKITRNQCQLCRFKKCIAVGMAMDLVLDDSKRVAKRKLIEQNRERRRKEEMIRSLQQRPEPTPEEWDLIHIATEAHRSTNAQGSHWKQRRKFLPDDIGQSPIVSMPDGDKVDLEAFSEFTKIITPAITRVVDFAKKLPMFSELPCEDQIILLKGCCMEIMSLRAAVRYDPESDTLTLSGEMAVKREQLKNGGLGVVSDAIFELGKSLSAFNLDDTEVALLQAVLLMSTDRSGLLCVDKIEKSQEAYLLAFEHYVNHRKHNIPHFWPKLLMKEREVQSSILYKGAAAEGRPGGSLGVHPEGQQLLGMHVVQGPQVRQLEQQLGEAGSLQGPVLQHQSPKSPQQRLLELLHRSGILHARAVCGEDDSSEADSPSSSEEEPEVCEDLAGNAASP
Nuclear receptor subfamily 4 group A member 2 (Homo sapiens), sequence (P43354 whole entry, looked up, the tested form may be a part): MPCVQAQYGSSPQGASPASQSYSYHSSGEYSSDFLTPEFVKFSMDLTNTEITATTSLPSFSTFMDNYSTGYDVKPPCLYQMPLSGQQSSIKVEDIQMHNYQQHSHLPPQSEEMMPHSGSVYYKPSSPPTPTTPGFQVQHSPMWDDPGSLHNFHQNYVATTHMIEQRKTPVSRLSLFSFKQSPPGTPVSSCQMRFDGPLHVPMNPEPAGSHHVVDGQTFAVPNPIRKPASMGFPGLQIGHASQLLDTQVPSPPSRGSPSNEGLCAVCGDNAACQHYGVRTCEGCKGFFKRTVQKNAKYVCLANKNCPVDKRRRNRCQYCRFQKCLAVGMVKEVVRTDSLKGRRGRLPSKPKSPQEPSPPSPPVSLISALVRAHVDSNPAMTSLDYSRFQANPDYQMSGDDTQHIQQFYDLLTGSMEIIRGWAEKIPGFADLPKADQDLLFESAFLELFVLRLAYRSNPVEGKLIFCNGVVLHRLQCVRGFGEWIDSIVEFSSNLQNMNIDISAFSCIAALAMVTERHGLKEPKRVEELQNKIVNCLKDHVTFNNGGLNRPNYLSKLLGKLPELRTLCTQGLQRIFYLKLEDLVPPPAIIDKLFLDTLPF

Q: What does the source list for C=CCc1ccc(OC(=O)Cc2ccccc2)c(OC)c1?
A: outcome [1]: inactive; outcome [2]: inactive; outcome [3]: inactive; outcome [4]: inactive; AC50 [5]: 27.5 µM (active); outcome [6]: inactive; outcome [7]: inactive; outcome [8]: inactive; outcome [9]: inactive; AC50 [10]: 114 µM (active); AC50 [11]: 19 µM (active); AC50 [12]: 11.8 µM (active); outcome [13]: inactive; outcome [14]: inactive; outcome [15]: inactive; outcome [16]: inactive

Q: What does the source list for Cc1ccccc1CCl?
A: outcome [17]: inactive; outcome [1]: inactive; outcome [2]: inactive; outcome [3]: inactive; outcome [4]: inactive; outcome [18]: inactive; outcome [5]: inactive; outcome [6]: inactive; outcome [7]: inactive; outcome [10]: inactive; outcome [11]: inactive; outcome [12]: inactive; outcome [13]: inactive; outcome [19]: inactive; outcome [20]: inactive; outcome [16]: inactive

Q: For C[N+](C)=CCl, which outcome [17] is on record?
A: inactive

Q: And the outcome [1]?
A: inactive

Q: What about the outcome [18] of the same compound?
A: inactive

Q: What about the outcome [5] of the same compound?
A: inactive

Q: And the outcome [6]?
A: inactive

Q: And the outcome [9]?
A: inactive

Q: What about the outcome [10] of the same compound?
A: inactive

Q: And the outcome [11]?
A: inactive

Q: What about the outcome [13] of the same compound?
A: inactive

Q: What about the outcome [14] of the same compound?
A: inactive

Q: For O=C(O)COc1ccccc1, which outcome [17] is on record?
A: inactive

Q: And the outcome [1]?
A: inactive

Q: And the outcome [2]?
A: inactive

Q: And the outcome [3]?
A: inactive

Q: What about the outcome [4] of the same compound?
A: inactive

Q: And the outcome [18]?
A: inactive

Q: What about the outcome [5] of the same compound?
A: inactive

Q: And the outcome [6]?
A: inactive

Q: What about the outcome [7] of the same compound?
A: inactive

Q: And the outcome [9]?
A: inactive

Q: And the outcome [10]?
A: inactive

Q: What about the outcome [11] of the same compound?
A: inactive

Q: What about the outcome [12] of the same compound?
A: inactive

Q: What about the outcome [13] of the same compound?
A: inactive

Q: What about the outcome [15] of the same compound?
A: inactive

Q: And the outcome [20]?
A: inactive

Q: What about the outcome [16] of the same compound?
A: inactive
